Data taken from PubChem BioAssay AID624330 (Southern Research Specialized Biocontainment Screening …, 2012).
The campaign covered roughly 340,000 compounds. About 2,100 (0.62%) were called active.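 How the source made its calls: active means first-screen hits whose inhibition reached a set limit at any dose in the follow-up dose series; inconclusive means inhibition above the set first-screen limit but never retested; inactive means the rest.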 These entries were drawn from the full list. Results with a measured potency or affinity are listed apart.

The molecules below were run against Rac GTPase-activating protein 1 (Homo sapiens) (UniProt Q9H0H5) (assay: MgcRacGAP GTPase-activating activity inhibitors, confirmation, biochemical, ADP Hunter fluorescence, primary and confirmatory (AID 624330;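 further: fluorescence reports GDP produced by GAP-driven GTP hydrolysis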)). Conditions: MgcRacGAP-stimulated Rac1 GTP hydrolysis, at 30 µM, active compounds read high, GST-tagged Rac1 F28L mutant substrate.
Sequence of Rac GTPase-activating protein 1 (Homo sapiens) (Q9H0H5 whole entry, looked up): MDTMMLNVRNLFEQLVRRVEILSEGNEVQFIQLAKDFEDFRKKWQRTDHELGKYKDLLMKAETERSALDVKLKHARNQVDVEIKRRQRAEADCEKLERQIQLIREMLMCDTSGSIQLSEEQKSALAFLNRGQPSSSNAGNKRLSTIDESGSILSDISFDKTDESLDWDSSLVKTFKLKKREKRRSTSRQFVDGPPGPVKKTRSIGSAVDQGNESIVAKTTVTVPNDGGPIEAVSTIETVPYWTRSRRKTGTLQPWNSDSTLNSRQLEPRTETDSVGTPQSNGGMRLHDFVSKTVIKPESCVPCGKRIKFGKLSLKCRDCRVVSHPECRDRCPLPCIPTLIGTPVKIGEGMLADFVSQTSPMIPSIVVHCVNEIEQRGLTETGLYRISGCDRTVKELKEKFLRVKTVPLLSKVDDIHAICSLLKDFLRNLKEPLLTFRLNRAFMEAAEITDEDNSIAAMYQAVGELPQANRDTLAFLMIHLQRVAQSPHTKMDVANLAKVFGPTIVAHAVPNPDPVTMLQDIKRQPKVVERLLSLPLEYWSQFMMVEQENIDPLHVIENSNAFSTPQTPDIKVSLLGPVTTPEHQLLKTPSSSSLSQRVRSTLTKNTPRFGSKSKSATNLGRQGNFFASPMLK

inhibition, inactive:
CCOCCCNC(=O)c1cc2cc3cc(OC)ccc3nc2o1 11.9%
CCc1nc(SCC(=O)NNC(=O)c2ccc(OC)cc2)c2ccccc2n1 -0.86%
CN(Cc1ccccc1)C(=O)CCC1CCN(C(=O)c2ccccc2C(F)(F)F)CC1 -5.88%
COc1ccc(NC(=O)CS(=O)CC(=O)Nc2ccc(OC)c(OC)c2)cc1 (stereo not given) -4.61%
O=C(COC(=O)CC1CC2CCC1C2)Nc1ccc(Cl)c(S(=O)(=O)N2CCOCC2)c1 (stereo not given) 6.02%
CCN1CCN(C(=O)c2ccc(C)c(S(=O)(=O)Nc3cccc(C)c3)c2)CC1 3.11%
O=C(c1ccc(Cn2cc(Br)cn2)cc1)N1N=C(C(F)F)CC1(O)C(F)F (stereo not given) 0.1%
CCCc1nc(NCc2ccncc2)c2nnn(Cc3ccccc3F)c2n1 10.9%
COc1cc2c(cc1NC(=O)Nc1ccccc1)oc1ccccc12 -0.72%
COc1cc2c(cc1NC(=O)Nc1cccc(C)c1)oc1ccccc12 9.41%
COc1ccc(CNC(=O)Nc2cccc(C(F)(F)F)c2)cc1OC 6.37%
COc1cc2c(cc1NC(=O)Nc1ccc(C)cc1)oc1ccccc12 2.58%
COc1cccc(NC(=O)CN2C(=O)NC(C)(c3ccc(C)cc3)C2=O)c1 (stereo not given) 6.36%
COc1ccccc1Nc1nc(N)nc(CSc2nncn2C)n1 5.08%
CC(=O)c1ccc(NC(=O)CSc2nc(Nc3ccccc3)nc(N3CCOCC3)n2)cc1 8.08%
Cc1ccc(CNC(=O)C2CCCC2)cc1 6.2%
CCN(CC)c1ccc(CN2CCC(C(=O)NCc3ccc(C)cc3)CC2)cc1 36.2%
COc1ccc(CCNc2ccc(S(=O)(=O)N3CCN(C)CC3)cc2[N+](=O)[O-])cc1 1.77%
CC(/C=C1\N=C(SCc2ccccc2)SC1=O)=C\c1ccccc1 3%
C/C(=N/NC(=O)CNC(=O)/C=C/c1ccco1)c1ccc(Cl)cc1 18.5%
COc1ccc(/C(C)=N/NC(=O)CNC(=O)/C=C\c2ccco2)cc1 1.11%
COCCCN(CC(=O)Nc1ccc(N2CCOCC2)cc1)S(=O)(=O)c1ccccc1 5.72%
C=CCn1c(SCC(N)=O)nnc1-c1ccccc1O 4.07%
CCn1c(SC(C)C)nnc1-c1c[nH]c2ccccc12 7.88%
C=CCn1c(SCC(=O)O)nnc1-c1ccccc1 -4.43%
CC(C)Sc1nc2sc(-c3ccccc3)cc2c(=O)n1N 11.4%
CN(C)C(CNC(=O)C1CC(=O)N(Cc2ccccc2)C1)c1ccccc1 (stereo not given) 5.5%
CC(C)C[C@@]12C(=O)N(c3cccc(Cl)c3)C(=O)N1[C@H](c1ccc(Br)cc1)[C@@H]1C(=O)N(C(C)(C)C)C(=O)[C@@H]12 -10.5%
CCn1ccnc1CN(C)C(=O)CCc1nnc(CCCc2ccccc2)o1 -6.18%
CCCc1cc(-n2ccnc2)n2c(nc3ccccc32)c1C#N -0.61%
CCCc1cc(-n2cnc3ccccc32)n2c(nc3ccccc32)c1C#N 11%
COc1ccc(Br)c(C(=O)OCC(=O)NC2CCCCCC2)c1 8.08%
CCCCN1C(=O)C(CC(=O)NCCc2ccccn2)CC(C(=O)N2CCOCC2)=C1C (stereo not given) 11.8%
CN(c1ccc(C(=O)Nc2ccccc2C(F)(F)F)cc1)S(C)(=O)=O 5.77%
Cc1cc(C)n(C(=O)c2ccc(Cn3nc(C)c(Br)c3C)o2)n1 4.85%
Nc1c(C(=O)N2CCCCC2)sc(=S)n1-c1ccccc1 10.5%
Nc1c(C(=O)N2CCOCC2)sc(=S)n1-c1ccccc1 11.6%
NC(=O)c1ccccc1NC(=O)C1CCCO1 (stereo not given) 5.38%
C/C(O)=C(/C#N)c1nc2ccccc2[nH]1 9.91%
C/C(O)=C(\C#N)c1nc2ccccc2[nH]1 6.3%
CCc1cccc(C)c1NC(=O)CC(C)(C)CC(=O)O -15.4%
Cc1ccc(N/N=C(\C#N)C(N)=S)cc1C 14.2%
COc1ccc(CC(=O)Nc2cc(S(=O)(=O)N3CCOCC3)ccc2N2CCCC2)cc1 -0.25%
CCN(CC)S(=O)(=O)c1cccc(NC(=O)CN(C)C2CCCCC2)c1 -0.2%
CN(C)S(=O)(=O)c1cccc(NC(=O)CCCC2CCCCC2)c1 4.27%
Cc1ccc(NC(=O)CNCC2CCCCC2)cc1S(=O)(=O)N(C)C 28.9%
CCN(CC)S(=O)(=O)c1ccc(NC(=O)CNC2CCCCC2)cc1 31.5%
COc1ccc(S(=O)(=O)Nc2ccccc2C(=O)N2CCOCC2)cc1OC 3.41%
COc1ccc(CCNC(=O)C(C)SCC(=O)Nc2ccc(F)cc2)cc1 (stereo not given) 6.87%
Cc1cc([N+](=O)[O-])nn1CC(=O)Nc1nc2ccccc2s1 6.23%
COc1ccccc1OCC(=O)N/N=C(\C)c1ccc2ccccc2c1 5.4%
COc1ccc(/C(C)=N/NC(=O)Cc2c(C)nc(C)[nH]c2=O)cc1 -5.47%
COc1cccc(C(=O)N/N=C(\C)c2ccc(NC(=O)Cc3ccccc3)cc2)c1OC 10.3%
C/C(=N\NC(=O)C(O)(c1ccccc1)c1ccccc1)c1ccc(NC(=O)CCCC(=O)O)cc1 7.64%
COc1cc(C(=O)O)ccc1O 9.79%
COc1ccc(/C(C)=N/NC(=O)c2ccncc2)cc1 4.26%
COc1ccc(/C(C)=N/NC(=O)c2ccncc2)cc1[N+](=O)[O-] 3.87%
COc1ccccc1C(=O)N/N=C(\C)c1ccc(NC(=O)Cc2ccccc2)cc1 7.02%
Cc1ccccc1N1CCN(C2=NC(=O)/C(=C/c3cn[nH]c3-c3ccccc3)S2)CC1 -0.05%
CC(=O)N1c2ccc(S(=O)(=O)N3CCCCC3)cc2CC1C(=O)NCc1ccc(N(C)C)cc1 (stereo not given) 3.76%
Fc1ccc(CNC(=S)NCc2ccc(F)cc2)cc1 -6.74%
CCNC(=S)N(Cc1cccs1)Cc1cc2cc(OCC)ccc2[nH]c1=O 9.83%
COc1ccc(OCCOCCOc2ccc(C)cc2[N+](=O)[O-])cc1 4.97%
Cc1cnc(C(=O)OC(C(=O)c2c[nH]c3ccccc23)c2ccccc2)cn1 (stereo not given) 10%
C=C1/C=C(\C)C(C)(O)CC(O)CC(=O)C(O)C(O)C(C)CC(C)OC(=O)/C(C)=C/CC/C=C/C(OC)C(O)CC(C)C1 (stereo not given) 9.68%
COc1cc(CN2CCCC(CO)(Cc3ccccc3C)C2)cc2c1OCO2 (stereo not given) 1.83%
O=C(Nc1cc(Br)ccc1O)c1cc(-c2ccco2)on1 8.94%
Brc1cccc(OCCN2CCCCC2)c1 17.4%
Brc1ccc(OCCOCCN2CCOCC2)cc1 4.13%
Clc1cccc(OCCN2CCOCC2)c1 10.7%
Brc1ccc(OCCN2CCOCC2)cc1 28.6%
COc1ccccc1C(=O)OCC(=O)N1CCC(Cc2ccccc2)CC1 6.97%
O=C(/C=C/c1cccc([N+](=O)[O-])c1)OCC(=O)N1CCN(C(=O)c2ccco2)CC1 4.32%
CCOC(=O)/C=C/C(=O)OCC(=O)N1CCN(C(=O)c2ccco2)CC1 8.47%
COc1cccc(OC)c1C(=O)OCC(=O)N1CCC(Cc2ccccc2)CC1 -0.57%
COc1cc(/C=C/C(=O)OCC(=O)N2CCCc3ccccc32)ccc1OC(F)F 1.81%
COc1cc(/C=C/C(=O)OCC(=O)N2CCCc3ccccc32)ccc1OCC#N 6.56%
COc1ccccc1OCC(=O)N1CC2(C)CC1CC(C)(C)C2 (stereo not given) 8.14%
COc1ccc(/C=N/OCC(=O)N2CC3(C)CC2CC(C)(C)C3)cc1OC (stereo not given) 4.24%
Cc1ccc(-c2ccc(=O)n(CC(=O)NCCN(CC(C)C)CC(C)C)n2)cc1 8.51%
O=C1C(CO)C(CO)C(CO)C1CO (stereo not given) -2.59%
CNCCCc1[nH]nc(N)c1C#N 9.11%
CCN(CC(=O)Nc1c(F)cccc1F)C(=O)c1cn2ccccc2n1 2.69%
Cc1ccn2cc(CCNC(=O)c3ccc(Br)o3)nc2c1 13.4%
O=S(=O)(CCc1nc2ccccc2s1)c1ccc2ccccc2c1 18.8%
CCN(CC)S(=O)(=O)c1ccc(NN)nc1 -5.75%
COc1ccc(/C=C/C(=O)OCC(=O)N2CCN(S(=O)(=O)c3ccc(C)cc3C)CC2)cc1OC -0.78%
COc1cc(/C=C/C(=O)OCC(=O)N2CCCC2)cc(OC)c1OC 4.39%
COc1cc(/C=C/C(=O)OCC(=O)N2CCN(S(=O)(=O)c3ccc(C)cc3C)CC2)ccc1OC(F)F 5.89%
COc1ccc(/C=C/C(=O)OCC(=O)N2CCCCCC2)cc1OC 0.54%
COc1cc(C(=O)O)nc(OC)n1 0.97%
CCOC(=O)c1nn(-c2ccc(Cl)cc2)c(=O)c(C#N)c1C 5.44%
O=C(O)CNC(=O)c1ccc(Oc2c(F)c(F)c(Oc3ccc(C(=O)NCC(=O)O)cc3)c(F)c2F)cc1 -1.5%
N#CCSc1nnc2sc3ccccc3n12 5.4%
O=S(=O)(O)c1nnc2sc3ccccc3n12 7.48%
